Experiments:
[1] = molecular target: Leukocyte tyrosine kinase receptor (Homo sapiens) (UniProt P29376); conditions: at 1 µM;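 note: each value is the mean inhibition of LTK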
[2] = molecular target: Tyrosine-protein kinase Lyn (Homo sapiens) (UniProt P07948); conditions: at 0.1 µM
[3] = molecular target: Tyrosine-protein kinase Lyn (Homo sapiens) (UniProt P07948); conditions: at 1 µM
[4] = molecular target: Tyrosine-protein kinase Lyn (Homo sapiens) (UniProt P07948); conditions: at 0.1 µM; remark: listed apart in the source
[5] = molecular target: Tyrosine-protein kinase Lyn (Homo sapiens) (UniProt P07948); conditions: at 1 µM; remark: listed apart in the source
[6] = molecular target: T1, Tyrosine-protein kinase Mer (Homo sapiens) (UniProt Q12866); conditions: at 0.1 µM
T1 sequence (whole entry): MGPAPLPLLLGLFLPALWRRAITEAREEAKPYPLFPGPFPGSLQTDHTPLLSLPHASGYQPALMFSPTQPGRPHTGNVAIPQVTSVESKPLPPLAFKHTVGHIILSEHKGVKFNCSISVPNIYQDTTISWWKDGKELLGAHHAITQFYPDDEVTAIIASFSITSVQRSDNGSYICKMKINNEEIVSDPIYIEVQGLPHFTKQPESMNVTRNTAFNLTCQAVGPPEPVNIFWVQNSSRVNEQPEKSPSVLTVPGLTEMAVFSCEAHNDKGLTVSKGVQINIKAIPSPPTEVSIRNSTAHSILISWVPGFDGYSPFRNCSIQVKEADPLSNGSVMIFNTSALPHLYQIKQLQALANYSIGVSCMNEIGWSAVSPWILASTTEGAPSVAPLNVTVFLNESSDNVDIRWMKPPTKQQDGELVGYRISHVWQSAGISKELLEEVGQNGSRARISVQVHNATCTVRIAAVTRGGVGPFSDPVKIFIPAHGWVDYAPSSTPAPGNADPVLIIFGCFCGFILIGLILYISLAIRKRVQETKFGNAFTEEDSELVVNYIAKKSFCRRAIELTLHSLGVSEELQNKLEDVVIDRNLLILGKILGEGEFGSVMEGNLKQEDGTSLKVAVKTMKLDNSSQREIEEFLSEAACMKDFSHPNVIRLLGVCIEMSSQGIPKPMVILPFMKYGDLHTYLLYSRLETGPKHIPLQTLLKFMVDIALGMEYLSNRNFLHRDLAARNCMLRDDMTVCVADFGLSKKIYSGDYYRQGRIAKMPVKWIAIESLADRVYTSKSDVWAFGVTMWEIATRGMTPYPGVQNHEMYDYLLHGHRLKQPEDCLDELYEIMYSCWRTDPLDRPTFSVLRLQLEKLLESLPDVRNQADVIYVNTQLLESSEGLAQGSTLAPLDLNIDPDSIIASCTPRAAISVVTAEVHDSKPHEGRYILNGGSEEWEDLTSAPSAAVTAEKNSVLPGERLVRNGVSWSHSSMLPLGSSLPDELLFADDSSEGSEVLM

[7] = molecular target: T1, Tyrosine-protein kinase Mer (Homo sapiens); conditions: at 1 µM
[8] = molecular target: Hepatocyte growth factor receptor (Homo sapiens) (UniProt P08581); conditions: at 0.1 µM
[9] = molecular target: Hepatocyte growth factor receptor (Homo sapiens) (UniProt P08581); conditions: at 1 µM
[10] = molecular target: T2, Muscle, skeletal receptor tyrosine-protein kinase (Homo sapiens) (UniProt O15146); conditions: at 0.1 µM;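 note: values are mean inhibition of MuSK from the GSK PKIS kinase screening panel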
T2 sequence (whole entry): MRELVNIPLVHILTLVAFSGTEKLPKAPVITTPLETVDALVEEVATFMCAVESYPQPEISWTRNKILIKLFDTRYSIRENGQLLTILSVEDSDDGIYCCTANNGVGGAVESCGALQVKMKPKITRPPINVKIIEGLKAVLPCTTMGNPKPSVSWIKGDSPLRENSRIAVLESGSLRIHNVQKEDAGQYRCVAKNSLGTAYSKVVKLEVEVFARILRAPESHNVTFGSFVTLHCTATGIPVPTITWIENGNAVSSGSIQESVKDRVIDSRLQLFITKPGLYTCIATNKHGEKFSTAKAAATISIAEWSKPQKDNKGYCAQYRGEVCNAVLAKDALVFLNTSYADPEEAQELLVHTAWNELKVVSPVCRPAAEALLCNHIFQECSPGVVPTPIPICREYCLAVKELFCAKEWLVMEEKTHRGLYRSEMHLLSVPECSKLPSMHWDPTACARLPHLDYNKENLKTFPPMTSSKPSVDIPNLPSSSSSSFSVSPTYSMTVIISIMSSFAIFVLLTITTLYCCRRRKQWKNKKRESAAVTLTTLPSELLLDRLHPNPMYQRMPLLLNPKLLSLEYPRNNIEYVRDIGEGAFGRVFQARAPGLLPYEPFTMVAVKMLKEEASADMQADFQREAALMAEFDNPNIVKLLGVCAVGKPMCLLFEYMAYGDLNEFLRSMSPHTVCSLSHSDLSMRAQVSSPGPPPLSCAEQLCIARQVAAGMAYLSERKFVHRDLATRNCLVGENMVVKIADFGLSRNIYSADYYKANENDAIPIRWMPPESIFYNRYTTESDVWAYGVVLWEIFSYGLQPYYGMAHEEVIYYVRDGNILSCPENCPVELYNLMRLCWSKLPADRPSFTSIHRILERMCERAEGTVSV

Chain of Tyrosine-protein kinase Lyn (Homo sapiens) (P07948 2-512 limits assumed): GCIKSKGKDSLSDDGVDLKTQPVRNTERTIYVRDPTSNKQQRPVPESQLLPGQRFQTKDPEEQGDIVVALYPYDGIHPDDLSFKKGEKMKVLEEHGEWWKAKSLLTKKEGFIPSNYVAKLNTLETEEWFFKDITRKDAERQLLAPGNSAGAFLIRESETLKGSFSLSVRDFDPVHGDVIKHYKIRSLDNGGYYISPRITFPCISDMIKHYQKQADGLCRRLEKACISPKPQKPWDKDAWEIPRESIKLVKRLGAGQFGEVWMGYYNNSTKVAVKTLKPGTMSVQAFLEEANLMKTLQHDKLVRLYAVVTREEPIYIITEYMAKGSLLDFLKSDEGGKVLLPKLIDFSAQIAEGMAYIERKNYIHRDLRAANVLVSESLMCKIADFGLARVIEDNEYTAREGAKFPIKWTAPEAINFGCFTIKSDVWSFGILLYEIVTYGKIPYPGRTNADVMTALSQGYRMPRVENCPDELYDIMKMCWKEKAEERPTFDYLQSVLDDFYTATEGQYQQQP
Chain of Hepatocyte growth factor receptor (Homo sapiens) (P08581 whole entry): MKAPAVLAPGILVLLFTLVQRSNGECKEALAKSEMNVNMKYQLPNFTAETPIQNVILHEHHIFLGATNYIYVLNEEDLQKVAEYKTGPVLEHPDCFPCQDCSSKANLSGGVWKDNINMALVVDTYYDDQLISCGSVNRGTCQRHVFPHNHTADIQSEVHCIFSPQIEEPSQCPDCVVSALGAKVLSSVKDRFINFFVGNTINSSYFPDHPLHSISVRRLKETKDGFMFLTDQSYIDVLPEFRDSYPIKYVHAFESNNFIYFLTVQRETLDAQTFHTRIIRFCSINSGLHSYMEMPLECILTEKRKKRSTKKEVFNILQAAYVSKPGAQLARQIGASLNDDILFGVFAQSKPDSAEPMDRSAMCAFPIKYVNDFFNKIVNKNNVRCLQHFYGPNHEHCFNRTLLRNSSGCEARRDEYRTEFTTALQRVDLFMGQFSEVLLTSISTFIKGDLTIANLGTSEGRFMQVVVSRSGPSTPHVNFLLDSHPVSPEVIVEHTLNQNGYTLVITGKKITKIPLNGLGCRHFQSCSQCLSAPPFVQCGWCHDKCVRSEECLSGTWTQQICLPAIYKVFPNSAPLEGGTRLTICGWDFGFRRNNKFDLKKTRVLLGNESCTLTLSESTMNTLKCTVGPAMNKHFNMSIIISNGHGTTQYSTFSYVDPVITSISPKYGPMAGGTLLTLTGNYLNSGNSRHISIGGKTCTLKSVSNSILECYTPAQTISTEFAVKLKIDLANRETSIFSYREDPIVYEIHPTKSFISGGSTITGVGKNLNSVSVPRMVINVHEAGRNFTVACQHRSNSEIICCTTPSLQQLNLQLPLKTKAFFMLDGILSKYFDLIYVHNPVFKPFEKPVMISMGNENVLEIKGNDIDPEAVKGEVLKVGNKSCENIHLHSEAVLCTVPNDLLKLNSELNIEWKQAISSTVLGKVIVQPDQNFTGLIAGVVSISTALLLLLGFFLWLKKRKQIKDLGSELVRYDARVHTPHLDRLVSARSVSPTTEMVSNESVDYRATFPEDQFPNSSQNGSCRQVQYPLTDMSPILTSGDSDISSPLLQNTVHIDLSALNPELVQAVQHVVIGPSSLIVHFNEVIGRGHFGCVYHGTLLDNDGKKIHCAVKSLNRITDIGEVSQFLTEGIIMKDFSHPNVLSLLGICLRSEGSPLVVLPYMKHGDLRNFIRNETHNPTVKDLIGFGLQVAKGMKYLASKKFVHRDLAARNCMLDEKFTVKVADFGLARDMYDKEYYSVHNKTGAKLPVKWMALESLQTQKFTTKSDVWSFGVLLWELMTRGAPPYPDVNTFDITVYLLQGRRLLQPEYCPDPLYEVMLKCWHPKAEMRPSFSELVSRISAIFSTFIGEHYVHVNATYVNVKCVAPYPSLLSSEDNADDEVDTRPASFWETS
Chain of Leukocyte tyrosine kinase receptor (Homo sapiens) (P29376 whole entry): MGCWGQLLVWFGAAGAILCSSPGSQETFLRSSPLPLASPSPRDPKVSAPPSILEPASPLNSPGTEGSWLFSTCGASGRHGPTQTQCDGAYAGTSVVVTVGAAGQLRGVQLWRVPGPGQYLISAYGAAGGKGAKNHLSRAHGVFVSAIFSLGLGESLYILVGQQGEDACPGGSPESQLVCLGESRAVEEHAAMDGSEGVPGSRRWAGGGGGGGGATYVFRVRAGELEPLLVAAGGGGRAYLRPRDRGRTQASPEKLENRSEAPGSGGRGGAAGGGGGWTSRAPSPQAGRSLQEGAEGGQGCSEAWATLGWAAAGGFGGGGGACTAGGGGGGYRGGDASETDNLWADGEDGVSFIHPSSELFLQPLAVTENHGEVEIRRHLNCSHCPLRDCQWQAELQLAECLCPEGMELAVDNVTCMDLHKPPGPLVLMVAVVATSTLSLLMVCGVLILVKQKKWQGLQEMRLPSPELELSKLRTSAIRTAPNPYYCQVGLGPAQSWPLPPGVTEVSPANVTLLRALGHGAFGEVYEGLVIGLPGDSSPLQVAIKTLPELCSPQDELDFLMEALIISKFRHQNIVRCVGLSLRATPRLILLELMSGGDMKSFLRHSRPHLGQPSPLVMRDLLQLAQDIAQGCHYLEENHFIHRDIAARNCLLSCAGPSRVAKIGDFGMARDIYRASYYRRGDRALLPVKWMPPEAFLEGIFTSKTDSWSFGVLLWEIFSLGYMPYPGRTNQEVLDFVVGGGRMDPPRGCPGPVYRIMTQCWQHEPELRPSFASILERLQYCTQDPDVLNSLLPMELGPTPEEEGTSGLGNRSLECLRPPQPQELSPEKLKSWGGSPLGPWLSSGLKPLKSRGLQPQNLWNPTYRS

SMILES	inhibition [1] [%]	inhibition [2] [%]	inhibition [3] [%]	inhibition [4] [%]	inhibition [5] [%]	inhibition [6] [%]	inhibition [7] [%]	inhibition [8] [%]	inhibition [9] [%]	inhibition [10] [%]
COC(=O)Nc1nc2ccc(Sc3ccc(NC(=O)Nc4cc(C(F)(F)F)ccc4F)cc3)cc2[nH]1	-2.11	5.69	56.1	4.04	49.8	-0.94	2.34	1.57	36.2	32.2
Fc1ccc(-c2nc3n(c2-c2ccncc2)CCS3)cc1	2.85	3.56	7.36	1.97	4.29	1.16	3.24	8.26	5.29	2.08
C#Cc1cccc(Nc2ncnc3ccc(OCCCCNCCS(C)(=O)=O)cc23)c1	28.5	7.93	26.9	5.05	21.8	2	5.14	3.29	8.4	1.86
C[C@@H](Oc1cc(-n2cnc3ccc(OC4CCN(C)CC4)cc32)sc1C(N)=O)c1ccccc1Cl	4.72	3.54	6.86	1.68	5.6	2.77	9.07	7.84	5.01	7.63
COc1ccc(-c2ccc3c(NC(=O)C4CC4)n[nH]c3n2)cc1	1.49	1.25	5.43	0.89	5.03	0.16	3.67	1.87	7.43	0.33
NCc1ccc(-n2c(-c3nonc3N)nc3cnccc32)cc1	5.03	6.22	5.56	4.38	2.34	1.5	5.54	5.16	9.91	6.42
C/C(Nc1ccc(S(N)(=O)=O)cc1)=C1/C(=O)Nc2ccccc21	9.41	1.53	8.14	0.71	6.94	0.6	9.21	3.68	9.39	3.8
N#Cc1ccc(Oc2nccc(-c3c(-c4ccc(F)cc4)ncn3C3CCNCC3)n2)cc1	5.69	5.36	7.26	3.37	4.34	2.29	2.26	3.69	6.49	1.86
CN(C)c1ccc2c(c1)/C(=C/Nc1ccc(S(N)(=O)=O)cc1)C(=O)N2	2.8	3.6	22.4	2.71	17.4	1.88	10.8	-0.65	4.48	8.66
COc1ccc2cc(-c3c(-c4ccncc4)nc(-c4ccc([S+](C)[O-])cc4C)n3C)ccc2c1 (stereo not given)	2.92	2	21.4	0.52	16.8	0.82	9.89	-1.42	3.32	0.94
Cc1ccc(C(=O)NC(C)C)cc1-c1ccc(C(=O)NCC2CC2)cc1	-1.83	-2.52	-1.28	-1.84	-0.78	-1.23	-0.29	-2.98	-5.28	-2.44
COc1ccc(C2=C(N3CCc4ccccc43)C(=O)NC2=O)cc1	5.38	6.92	6.95	5.2	5.98	1.96	1.78	6.5	7.87	2.97
NC(=O)c1ccc(Oc2nccc(-c3c(-c4ccc(F)cc4)ncn3C3CCNCC3)n2)cc1	4.14	4.17	5.34	1.86	4.92	3.18	6.79	13.2	8.14	3.97
Fc1ccc(-c2ncn(C3CCNCC3)c2-c2ccnc(Oc3ccc4c(c3)OCO4)n2)cc1	8.02	5.3	7.55	3.33	5.4	2.7	5.24	2.27	7.4	5.07
